Screens from PubChem BioAssay.
ELG1 genotox: genotoxicity induction in ELG1-luciferase HEK293T cells | Potency, µM (titrated, usually from 46 µM), hits mostly activators | HEK293T ELG1-luciferase reporter, luminescence, 16 h | actives 1.3% (n = 330,000); note: nearly all actives have a fitted effect of over 60% in size
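16 hr compound incubation (37 °C, 5% CO2) of HEK293T cells carrying luciferase-tagged ELG1; luciferase then measured by ONE-Glo luminescence after 30 min at RT.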
p53 reactivator: mutant p53 re-activation in reporter cells. AID 504706. H1299 p53-A138V BP100-luciferase reporter, luminescence, 24 h. Potency, µM (highest dose often 92.2 µM), actives largely listed as activators. actives 0.063% (n = 320,000); note: nearly all actives have a fitted effect of over 45% in size
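p53-null H1299 cells stably carrying temperature-sensitive p53-A138V and a BP100-luciferase reporter were pinned with compounds (4-point, 1:5 series) and held 24 hrs at 37 deg C. Luminescence was read 10 min after detection reagent.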
Rab9 prom act: activates the Rab9 promoter; Huh7 Rab9 promoter-luciferase reporter, luminescence, 24 h; Potency, µM (highest dose often 9.22 µM), actives largely listed as activators; actives 2.8% (n = 320,000); note: nearly all actives have a fitted effect of over 60% in size
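Luminescence read-out: Huh7 cells stably expressing Rab9-luciferase, treated 24 h with compound at 37 °C, then lysed with luciferase reagent for 10 min at ambient before reading.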
FLuc modulator: inhibits or activates purified firefly luciferase, miR-21 counter-screen | purified FLuc, Km substrates, luminescence inhibition | Potency, µM (series often up to 57.5 µM), most hits filed as inhibitors | actives 6.9% (n = 360,000) | AID 588342; note: nearly all actives have a fitted effect of over 55% in size
Target sequence (P08659 whole entry, looked up): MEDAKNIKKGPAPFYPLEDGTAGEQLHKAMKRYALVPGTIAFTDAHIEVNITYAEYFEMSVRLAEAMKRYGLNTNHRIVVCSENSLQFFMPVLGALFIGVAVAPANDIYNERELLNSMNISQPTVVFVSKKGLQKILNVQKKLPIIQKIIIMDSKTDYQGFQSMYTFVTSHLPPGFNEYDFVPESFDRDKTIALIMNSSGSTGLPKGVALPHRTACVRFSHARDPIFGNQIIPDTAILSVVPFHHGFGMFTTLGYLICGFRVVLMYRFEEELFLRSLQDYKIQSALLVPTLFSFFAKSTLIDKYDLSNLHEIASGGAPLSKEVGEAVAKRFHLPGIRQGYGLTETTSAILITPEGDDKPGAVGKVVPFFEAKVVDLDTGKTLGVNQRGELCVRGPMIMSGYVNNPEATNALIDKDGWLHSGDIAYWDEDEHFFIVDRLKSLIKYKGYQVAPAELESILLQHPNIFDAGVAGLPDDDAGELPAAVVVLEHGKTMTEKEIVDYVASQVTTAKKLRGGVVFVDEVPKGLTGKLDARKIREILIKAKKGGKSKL
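Purified P. pyralis luciferase (10nM final) with 10uM D-luciferin and 10uM ATP (Km levels) in 50mM Tris acetate pH 7.5, 10mM Mg acetate, 0.01% Tween-20, 0.05% BSA; qHTS 6-point titration, ~60 µM downward; luminescence read.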
NPC1 promoter act: activators of NPC1 promoter. actives 2.4% (n = 320,000). Potency, µM (highest dose often 9.22 µM), most hits filed as activators. Huh7 NPC1 promoter luciferase reporter, 24 h; note: nearly all actives have a fitted effect of over 60% in size
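Huh7 reporter cells (NPC1 promoter driving luciferase) are dosed with compound for 24 h at 37 °C, 5% CO2; luciferase detection reagent is then added and luminescence measured after 10 min at ambient temperature.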
SMN2 splice enh: SMN2 splice variant enhancement. AID 1458. Potency, µM (top dose mostly 46.1 µM), actives largely listed as activators. actives 2.8% (n = 210,000). HEK293 SMN2-luciferase splicing reporter, luminescence, 30-36 h; note: nearly all actives have a fitted effect of over 55% in size
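HEK293 cells carry an SMN2 minigene-luciferase reporter in which exon 7 inclusion puts luciferase in frame. Cells were seeded at 2000 cells/well, attached for 10-12 hours, then exposed to compounds for 30-36 hours at 37C before ONE-Glo luminescence.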
Numbers stand for hits; i = inactive; ? = inconclusive; nt = no result given; [ ] = remark or other dose. In the library only some 7.3% were active in any assay of this set; here they are far more common. Calls come from the whole dose curve; as a rule, active = well fitted curve in the direction sought with a large enough effect; inconclusive = small, poorly fitted or top-dose-only effect, or another doubt; inactive = no such curve, though single readings can be large; an effect the other way counts as inactive or inconclusive.

SMILES	ELG1 genotox	p53 reactivator	Rab9 prom act	FLuc modulator	NPC1 promoter act	SMN2 splice enh
COc1cc(NC(=O)c2ccccc2-n2cnnn2)cc(OC)c1	i	i	i	i	i	nt
Cc1ccc(C(=O)Cn2nnc3ccccc32)cc1C	?	?	0.794µM	4.78µM	1.41µM	?
CCCOC1CCCN(C(=O)c2cc(COc3c(F)cccc3F)on2)C1 (stereo not drawn)	?	i	2.24µM	12µM	2.82µM	nt
CCc1nnc(NC(=S)Nc2ccccc2)s1	i	i	?	?	?	22µM
Cc1cc(-c2ccccc2)n2nc(-c3ccc(Cl)cc3)cc2n1	nt	nt	nt	i	nt	nt
O/C(=C\c1nc2ccccc2[nH]1)c1cccs1	?	?	4µM	13µM	3.5µM	nt
CC(C)(C)OC(=O)N/N=C\c1ccc(OC(=O)c2ccco2)cc1	?	i	4µM	i	?	?
Nc1ccccc1S[C@@H](C[N+](=O)[O-])c1ccc2c(c1)OCO2	nt	nt	nt	nt	nt	i[9.22 µM]
CCCCc1ccc(NC(=O)CC(C)C)cc1	?	i	?	19µM	?	?
CCOC(=O)C1CCN(Cc2nnnn2CCc2ccccc2)CC1	?	i	1.6µM	?	4µM	nt
Cc1ccc(NC(=O)Nc2nc3ccccc3s2)cc1NC(=O)Nc1nc2ccccc2s1	i	i	i	?	i	nt
COc1ccc(Cc2nc3ccc(C(=O)NCc4cc(C)no4)cc3o2)cc1	16.4µM	?	3.55µM	13.5µM	3.98µM	nt
CCN(C(=O)c1cn(CC)c(=O)c2cc(OC)c(OC)cc12)c1ccc(C)c(C)c1	nt	nt	nt	i	nt	i
O=C(N/N=C/c1ccc(F)cc1)c1cc(-c2ccccn2)nc2ccccc12	i	i	i	i	i	nt
O[C@H]([C@H](O)[C@@H](O)c1nc2ccccc2[nH]1)[C@@H](O)c1nc2ccccc2[nH]1	nt	nt	nt	nt	nt	i[9.22 µM]
Cc1ccc(-c2nnc(SCC(=O)N3CCCC3)o2)cc1C	?	?	3.55µM	15.1µM	?	11.2µM
Cc1c(CCC(=O)NCCCC(=O)O)c(=O)oc2cc3oc4c(c3cc12)CCCC4	i	i	i	19µM	i	nt
O=C(/C=C/c1cccc(Cl)c1)c1nc2ccccc2[nH]1	i	i	i	2.69µM	i	i
O=C(CCn1nc(-c2ccccc2)ccc1=O)N1CCOCC1	i	i	i	i	i	i
O=C(Nc1nc2ccccc2[nH]1)c1ccc(Cl)c(S(=O)(=O)N2CCCC2)c1	i	?	i	12µM	?	i
Cc1sc2ncnc(NCC(O)c3ccccc3)c2c1C (stereo not drawn)	i	i	i	19µM	i	nt
COc1ccc(-c2cc(C(=O)N(C)CCc3ccc(OC)c(OC)c3)c3ccccc3n2)cc1	i	i	i	i	i	nt
Cc1cc(/C=C2\SC(=S)N(Cc3ccco3)C2=O)c(C)n1-c1cccnc1	?	i	?	4.78µM	?	i
Cc1ccc(Nc2sc(C(=O)c3ccccc3)c(N)c2S(=O)(=O)c2ccccc2)c(C)c1	nt	nt	nt	i	nt	i
CCc1cc(C(=O)O)c(NC(=O)c2cc(OC)c(OC)c(OC)c2)s1	?	i	i	8.5µM	i	i
SMILES	ELG1 genotox	p53 reactivator	Rab9 prom act	FLuc modulator	NPC1 promoter act	SMN2 splice enh
O=c1c2oc3ccccc3c2n(Cc2ccccc2F)c(=O)n1Cc1ccco1	nt	nt	nt	i	nt	nt
NCCc1nnc(SCc2ccccc2F)o1	i	i	i	i	i	i
C/C=C\C=C\C(=O)Nc1cccc(C2=NOC3(C2)C[C@H](C(N)=O)N(C(=O)c2ccccc2C(=O)c2ccccc2)C3)c1 (stereo partly drawn)	i	i	i	21µM	i	nt
Cn1c(=O)c2[nH]c(CS(=O)(=O)Cc3nc4c([nH]3)c(=O)n(C)c(=O)n4C)nc2n(C)c1=O	nt	nt	nt	nt	nt	i[9.22 µM]
O=C(Nc1ccccc1)Nc1ccc2snnc2c1	i	?	?	11µM	?	11µM
CCCCN(c1ccccc1)c1ncnc2c1cnn2C	nt	nt	nt	nt	nt	i[9.22 µM]
O=C(O)Cc1sc(Nc2ccc(F)cc2)nc1-c1cccs1	i	i	?	17µM	i	nt
COc1ccc(N2C(=O)/C(=C/c3cccs3)NC2=S)cc1	i	i	i	?	i	?
O=C(Cn1cc(SCc2ccc(F)cc2)c2ccccc21)N1CCOCC1	i	28.2µM	i	?	i	?
COc1ccc2[nH]c(C(=O)N/N=C/c3ccccc3OC)cc2c1	i	i	i	19µM	i	nt
O=C(Nc1ccc(N2CCCCC2)c(Cl)c1)c1cccnc1	?	?	2.82µM	12µM	2.82µM	12.6µM
COc1ccc(CNCc2ccc(C(=O)O)s2)cc1	nt	nt	nt	i	nt	i
CCc1ccc(CNc2ccc3c(c2)ncn3CC)cc1	?	?	2.5µM	11µM	2.5µM	nt
c1ccc2c(c1)nnn1c3ccccc3nc21	1.6µM	?	i	4.8µM	1.1µM	i
O=[N+]([O-])c1cc(-c2ccc(/C=N/c3nc4ccccn4c3-c3ccco3)o2)ccc1Cl	?	i	?	?	i	i
C/C(=N\Nc1nc(C)cc(-c2ccccc2)n1)c1ccc(F)cc1	i	nt	i	?	i	nt
COc1cc2ccccc2cc1C(=O)Nc1ccc2oc(=O)ccc2c1	i	i	i	i	i	nt
CCCc1nnc(NC(=O)c2nc(SCC)ncc2Cl)s1	nt	nt	nt	?	nt	i
Cc1c(C(=O)Nc2ccc(Nc3ccccc3)cc2)cccc1[N+](=O)[O-]	i	nt	i	i	i	nt
COc1ccc(/C=C/C(=O)NC(=S)N2CCN(c3ccccc3OC)CC2)cc1	i	i	?	?	4µM	nt
CC(=O)OC1CC(C)OC(C)O1 (stereo not drawn)	nt	nt	nt	nt	nt	i
CCn1c(-c2ccccc2O)n[nH]c1=S	i	i	i	i	i	i
COc1ccc(CNC(=O)Cn2ncn3c(cc4ccccc43)c2=O)cc1	i	i	i	i	i	nt
COc1ccccc1Nc1nc(-c2ccc3c(c2)NC(=O)CO3)cs1	i	i	i	?	i	i
CCNC(=O)CSc1nc(-c2ccc(F)cc2)cs1	i	i	i	?	i	i
SMILES	ELG1 genotox	p53 reactivator	Rab9 prom act	FLuc modulator	NPC1 promoter act	SMN2 splice enh
Cc1cc(N2CCN(c3ccc(F)cc3)CC2)n2nc(-c3ccc(Cl)cc3)nc2n1	nt	nt	nt	i	nt	i
CCc1ccc2oc(C(=O)N(Cc3cccc(Cl)c3)Cc3ccco3)c(C)c2c1	nt	nt	nt	i	nt	i
CCCCC(NC(=O)Cc1c(C)c2cc3c4c(oc3cc2oc1=O)CCCC4)C(=O)O (stereo not drawn)	i	i	i	19µM	i	nt
C/C(=C\C(=S)Nc1ccccc1)Nc1ccc2ccccc2c1	i	?	i	17µM	i	i
COc1ccc(NC(=O)Nc2nnc(CC(=O)Nc3ccccc3)s2)cc1	i	i	i	i	i	nt
CCNC(=S)Nc1ccc(OCc2nc3ccccc3s2)cc1	?	?	4µM	12µM	3.5µM	nt
CCCNc1ccc(S(=O)(=O)N(C(C)C)C(C)C)cn1	i	i	i	i	i	i
COCCCNC(=O)CCCCn1c(=O)c2ccccc2n(CC(=O)Nc2ccc(C)cc2C)c1=O	nt	nt	nt	i	nt	i
COc1ccc(C(=O)Nc2cc3c4c(c2)CC(=O)N4CCC3)c(OC)c1	?	i	?	15.1µM	?	nt
